Source: ChEMBL document CHEMBL4513216, “Probing the Open Global Health Chemical Diversity Library for Multistage-Active Starting Points for Next-Generation Antimalarials” (ACS Infect Dis, 2020)
Out of some 69,000 compounds screened, about 8,600 (12%) showed an effect of 50% or more. Many of the other results were omitted from the sample, so strong results are more common in it than they were.

What follows are molecules tested on Plasmodium berghei (assay: Screen against P. berghei liver stage (PbLuc), transformed with Luciferase, at 10uM). Conditions: tested at 10 uM.
Format: functional, HepG2

SMILES	INHIBITION
CN(C)c1ncc(C2Nc3cc(Cl)ccc3C3=NCCCN32)cn1 (stereo unspecified)	48.4%
Cc1cnc(N2CC[C@H]3[C@@H]2CCC(=O)N3c2cccnc2)nc1	37.1%
Cn1ncc2c(N[C@H]3CCCC[C@@H]3O)nc(C(C)(C)C)nc21	50.1%
CCN(CC(=O)NC(C)C)S(=O)(=O)N1CCCCCC1	-12.6%
CC(C)c1cc(NC(=O)CN2CCCC2Cn2cccn2)on1 (stereo unspecified)	19.5%
O=C(NCCCNc1ccc(C(F)(F)F)cn1)c1ccccc1	10.65%
COCCN1CCC(CN(CC2CCCO2)C(=O)COC)CC1 (stereo unspecified)	26.8%
CCn1nc(C)c2nc(C(C)C)nc(NCC(C)C)c21	47.4%
C[C@]1(O)CCN(Cc2c[nH]cn2)C[C@@H]1Oc1cccc(F)c1	32.3%
COc1ccc(C(=O)N2CCOCC2c2[nH]ncc2C)cc1F (stereo unspecified)	3.75%
O=C(c1cnccn1)N1CCOC2(CCCN(c3ncccc3F)C2)C1 (stereo unspecified)	39.5%
Cc1cccnc1[C@]1(O)CC[C@H]2CN(Cc3cccc(Cl)c3Cl)C[C@H]21	15.9%
Cc1cc(C)n(-c2ccc(N3CCC4(CC3)OCCO4)nc2)n1	-125%
COc1ccc(CN2CCN(Cc3nccn3C)C(C)C2)cc1F (stereo unspecified)	-85.6%
CN1CCN(C(=O)c2cnn(-c3ccccc3Cl)c2)CC1	14.1%
CN1CCC(Oc2ccc(NC(=O)c3ccccc3Br)cc2)CC1	51.8%
CNc1nc(C)c(C(=O)N2CCC(C(O)Cc3ccccc3)CC2)s1 (stereo unspecified)	61.2%
COc1ccc(OCCN2CCN(Cc3nccn3C)CC2)cc1	14.1%
O=C1CC(c2ccc(F)cc2)Cc2[nH]c(=O)c(C(=O)O)cc21 (stereo unspecified)	-67.9%
Cc1cncnc1C1CCN(CC(N)=O)CC1	-16.9%
COCCCNC(=O)Nc1ccc(F)c(C(N)=O)c1	-23.9%
COc1ccccc1CN(C)C(=O)CN1CC(n2nc(C)cc2C)C1	89.4%

SMILES	INHIBITION
CN(Cc1cccnc1)C[C@@H]1OC[C@H]2CN(Cc3ccco3)CC[C@H]21	8.03%
CCN1C[C@@H]2CN(S(=O)(=O)c3cccs3)C[C@@H]2C1=O	-24.5%
COc1cccc(F)c1CN1CCC(c2nccc(C)n2)C1 (stereo unspecified)	1.35%
C=C(C)Cn1cc(C(N)=O)nc1C1CC1	-6.67%
NC(=O)C1CCN(C(=O)c2ccn(-c3cccc(Cl)c3)n2)C1 (stereo unspecified)	-1.14%
O=C(N1CCCC1)N1CCC2(CCN(Cc3ccccn3)C2=O)C1 (stereo unspecified)	15.6%
CCc1sc(C(=O)N2CCC(Nc3ccc(C)nn3)CC2)cc1C	42%
O=C1N(Cc2cccc(F)c2F)CCCC1(O)CNCc1ccccc1 (stereo unspecified)	40.4%
Cc1cnc(N2CCC3(CC2)CC3CNC(=O)C2CCC2)nc1 (stereo unspecified)	50.7%
CCn1cc(-n2cc3nc(N4CCCC4)[nH]cc-3c2=O)cn1	-29.6%
O=C(NCc1cc[nH]n1)NC1CCCN(c2ncccn2)C1 (stereo unspecified)	-0.79%
COCCN(C(=O)c1ccn(-c2ccc(OC)cc2)n1)C(C)C(N)=O (stereo unspecified)	0.0996%
CN1CCN(Cc2cccnc2)C2(CCN(Cc3ccccn3)C2)C1=O (stereo unspecified)	-16%
O=C(CN(Cc1ccccc1)CC1CCOCC1)NC(=O)NC1CC1	55.1%
O=C(c1ccn(-c2ccccc2Cl)n1)N1CCCSCC1	-15.3%
OCCCNC1CCc2cc3c(cc21)OCCO3 (stereo unspecified)	-56.6%
CCN(Cc1cscn1)CC1(C)Cc2c(N)nc(N)nc2O1 (stereo unspecified)	33.85%
Cc1ncc(CN2CCC3(CC2)CC(=O)N(C)C3)cn1	55.9%
CCOc1ccc(-c2nc(C(=O)NCC3CCOC3)cs2)cc1 (stereo unspecified)	-16%
CCN1CC2(CC1=O)CN(Cc1cnn(C)c1)CCN(C(=O)C(C)C)C2 (stereo unspecified)	9.54%
COCCOCC1(CNCc2ccc(OC)cc2)C[C@@H](O)[C@@H](O)C1 (stereo partly specified)	-1.12%
CCCNC(=O)c1ncn2c1CN(CC(C)C)S(=O)(=O)c1ccccc1-2	57.9%

SMILES	INHIBITION
Cc1cnc(CN2CC=C(c3c[nH]c4ncccc34)CC2)o1	44.9%
O=C(NCc1cn2c(n1)CN(CC1CCOCC1)CC2)C1CCC1	60.2%
Cc1nccn1CCC(=O)N1CCCN(c2ccccc2)CC1	28.7%
CC1CCN(c2cc(CCC3CCCN3)ncn2)CC1 (stereo unspecified)	34%
O=C(CS(=O)(=O)C1CCCC1)NC1CCc2nccn2C1 (stereo unspecified)	19.2%
Fc1cc(CNCc2ccc3c(c2)CCO3)ccc1N1CCOCC1	55.1%
CC(C)(C)CC(=O)NCCn1nc(C2CCNC2)c2cccnc21 (stereo unspecified)	54.5%
CC(C)(C)CCNC(=O)c1ccc(Cl)c(NS(C)(=O)=O)c1	-3.81%
C=Cc1ccc(C(=O)N2CCCC(Nc3ccc(F)c(F)c3)C2)cc1 (stereo unspecified)	37.1%
CC(C)N(Cc1ccccn1)C(=O)CCC(=O)c1ccc(F)cc1F	36.9%
CC(C)=CCN1CCN(C(=O)C2CCS(=O)(=O)C2)CC1 (stereo unspecified)	8.4%
CN1C(Cn2cccn2)C[C@@H]2CN(Cc3cnn(C)c3)CC[C@@H]21 (stereo partly specified)	-10.3%
Cn1nc(C(=O)N2CCOCC2)cc1C(=O)Nc1ncc(Cl)cc1Cl	-0.71%
CN1CCc2nc(C3CCN(C(=O)CCC4CCCC4)CC3)ncc2C1	85.9%
c1ccc(OCCN2CCN(c3ncnc4[nH]ccc34)CC2)cc1	35.1%
CC(C)(C)c1nc(CN2CCCC2Cn2cccn2)no1 (stereo unspecified)	60.5%
c1ccc(CO[C@H]2CC[C@H]3[C@H]2OCCN3CCN2CCCCC2)nc1	40.3%
CC(C)Oc1ncccc1CNC(=O)N1CCC1c1ccccc1 (stereo unspecified)	52%
CCC=C(C)C(=O)N1CSCC1C(=O)NC1=NCCS1 (stereo unspecified)	7.58%
COc1ccc(-n2nnnc2C2(NCc3ccco3)CCCCC2)cc1	24.2%
Cc1cccc(-c2noc(CN3CC(n4cccn4)C3)n2)c1	14.1%
CC(C)[C@@H]1CN(C(=O)NCCc2ccccc2)C[C@H]1NS(=O)(=O)N(C)C	41.3%

SMILES	INHIBITION
COCCNC(=O)c1cc(C)nc(C2CCN(C)CC2)n1	-22.5%
O=C(Cn1ccnc1)N(CCO)CCSc1ccc(Cl)cc1	9.41%
NC(=O)C1CCN(C(=O)NCc2cccnc2OCC(F)(F)F)C1 (stereo unspecified)	56.4%
COCC1CCN(C(=O)c2cc(O)nc(CC(C)C)c2)CC1	51.1%
Cc1noc(C(C)N2CCN(c3ncnc4sccc34)CC2)n1 (stereo unspecified)	68.8%
COc1ccc2c(c1)CN(C)C(=O)CCN2CC(O)C(C)(C)C (stereo unspecified)	17.7%
Cc1cc(NCCc2nnc(N)s2)nc(-c2cccnc2)n1	16.7%
CCC1=NN2C(=N)C(=Cc3cccn3-c3ccc(Br)cc3)C(=O)N=C2S1	65.4%
Cc1nc(N)ncc1C(=O)N1CCCC(CCc2ccccc2F)C1 (stereo unspecified)	43.9%
CN(Cc1ccon1)C1CCN(c2cccc(-c3cscn3)c2)CC1	30.9%
Cc1nc([C@@H]2C[C@H]3CN(Cc4ccc5c(c4)OCO5)C[C@H]3O2)no1	29.4%
CN(C)C(=O)Cn1cc(C(=O)NCCc2ccc(Cl)cc2Cl)nn1	-27.8%
Cc1nnsc1C(=O)NCc1nn(C)c2c1COCC2	-2.09%
CC(C)NC(=O)N1CCN(c2ccc(Cl)nn2)C(=O)C1	37.5%
CN1C(=O)[C@@H]2CC[C@H]1CN(Cc1cccc(OCc3ccccn3)c1)C2	47.5%
CCn1cnnc1CNC(=O)N1CCOCC1	-4.1%
Cc1cc(C(=O)NCc2ccco2)nn1C	10.075%
Cc1nc2ccccc2n1Cc1cc(C(=O)N(C)C2CCOC2)n[nH]1 (stereo unspecified)	-39.9%
Cc1ccc(CN2CC[C@@H]3[C@H]2CCC(=O)N3Cc2ccncc2)s1	68.4%
CC1(C)[C@H](Cc2cc(CO)on2)C[C@@H]1N(CC1CC1)CC1CC1	27.2%
COCCCC1CCCN(Cc2c(C)ccc3ncccc23)C1 (stereo unspecified)	5.41%
c1ccc(CNc2ncc(CN3CC[C@@H]4CC[C@H](C3)N4)cn2)cc1	30.3%

SMILES	INHIBITION
c1ncn(CC2CN(CCCOc3ccc4c(c3)OCO4)CCO2)n1 (stereo unspecified)	36.1%
COc1ccc(C2=Nn3c(CCCN)nnc3-c3ccccc3C2)cc1	18.4%
CCCc1cc(CNC2CCN(c3cc(C(C)C)nc(C)n3)CC2)on1	61.3%
CCn1ccnc1CN1CCCC(CO)(CCCc2ccccc2)C1 (stereo unspecified)	3.68%
CC(NC(=O)N(C)Cc1ccncc1)c1nncn1C (stereo unspecified)	13.7%
O=C1N(Cc2cccnc2)CCC12CCCN(c1ncccn1)C2 (stereo unspecified)	87.2%
CC(=O)Nc1ccc(-n2cncn2)c(F)c1	-6.91%
O=C1CCCC2=Nc3nonc3NC(c3ccccc3Cl)C12 (stereo unspecified)	12.3%
[O-][S+](Cc1c(F)cccc1Cl)Cc1nnnn1C1CC1 (stereo unspecified)	19.8%
Cc1c(CN2CCCC(C(=O)CCc3ccccc3)C2)cc(C#N)n1C (stereo unspecified)	19.4%
Cc1nc(N(C)C)nc(C)c1NS(=O)(=O)c1ccc(OC(F)(F)F)cc1	-2.09%
O=C(O)c1cccc(N2CCC(Oc3cccc(F)c3)CC2)n1	35%
COc1ccc(CN2CCn3cncc3C2)cc1Cn1cncn1	16.1%
CN(Cc1ccco1)C(=O)C1CSCN1C(=O)C1CCC1 (stereo unspecified)	-16%
CCc1ccc(CN2CCCn3c(nc(Cn4ccnc4)cc3=O)C2)o1	-2.17%
NC(=O)CSc1ccccc1NC(=O)C1CCCC1	-53.6%
CCN1CCC(CNS(=O)(=O)N2CCc3ccccc3C2)C1 (stereo unspecified)	45.4%
Cc1cc2cc(C(=O)N3C[C@H](O)[C@]4(CCCO4)C3)ccc2o1	15.9%
